Pf Dd2 growth – Plasmodium falciparum Dd2 growth inhibition; P. falciparum Dd2 growth, SYBR Green, 72 h; Potency, µM (titrated, usually from 28.9 µM), most hits filed as inhibitors; 120,000 compounds, 4.3% hits; active means well fitted inhibition curve with a large enough effect; further: nearly all actives have a fitted effect of over 65% in size
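Readout: SYBR Green fluorescence, 485 nm excitation, 535 nm emission, after ~16 h lysis at 37C. Before that, Dd2-infected red cells (2.5% hematocrit) grew 72 h with compound, 29 uM top final concentration.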
Hits are given with their value; - = inactive; [ ] = another dose, or the depositor's remark. This excerpt belongs to a sample that is enriched for hits.

SMILES | Pf Dd2 growth
CN1c2cc(C(=O)NCc3cccc(Cl)c3)ccc2C(=O)N2CCCCCC21 (stereo not drawn) | -
Cc1ccc(-n2c(C3CCN(C(=O)COc4ccc(Cl)cc4)CC3)n[nH]c2=O)cc1 | 0.89µM
COc1cccc(C(=O)N2CCCCCC2c2nc(C)no2)c1 (stereo not drawn) | -
O=C(c1cc(C2CC2)[nH]n1)N1CCC2(CC1)NC(=O)N(c1cccc(F)c1)N2 | -
COc1ccccc1-c1ccc2ncc(Nc3cccc(N[S+](C)(=O)[O-])c3)n2n1 | -
COc1cccc(N2C(=O)NC(=NC3CCCC3)C23CCN(Cc2ccc(F)cc2)C3)c1 (stereo not drawn) | 13µM
O=C1CCCN1CCCN1C(=O)[C@@H]2C[C@@H](O)CN2C2(CN(Cc3ccccc3)C2)C1=O | -
Cc1cnc(C(=O)NC2C[C@H]3CC[C@@H](C2)N3C(=O)c2ccc(C)c(C)c2)cn1 (stereo partly drawn) | -
O=C(NCc1ccco1)N1CC(c2noc(C3CCCN3CC3CC3)n2)C1 (stereo not drawn) | -
CCC(=O)N1Cc2ccccc2CC2(CCCCN2CC2CCNC2)C1 (stereo not drawn) | -
CN(CCO)CC1(O)CCCN(Cc2cccc(F)c2F)C1=O (stereo not drawn) | -
CC1=C[C@@H](CNS(C)(=O)=O)[C@H](C(C)C)C[C@H]1Cc1nnc(-c2cncn2C)o1 | -
Cc1oc2c(c1C(=O)N1CCN(C3CCCC3)CC1)CN(Cc1cccc(F)c1)CC2 | 8.9µM
COC1C(=O)N(c2cccc(F)c2)C12CCN(C(=O)C(C)C)CC2 (stereo not drawn) | -
c1cc(-c2cc(-c3ccncc3)c3cncn3c2)c2[nH]ncc2c1 | -
Cc1ccccc1C(=O)Nc1nc2c(s1)CC(C(C)(C)C)CC2 (stereo not drawn) | 5.6µM
CCn1cc(-c2ccc(C)cc2)cc1C(=O)O | -
COc1ccc(C(=O)N[C@@H]2CCC[C@@H]2C(=O)N2CCN(c3cc(C)ccc3C)CC2)cc1 | 5µM
Cc1ccc(-c2nnc(Nc3cccc(O)c3)c3ccccc23)cc1S(=O)(=O)N1CCN(C)CC1 | 10µM
COCCCNC(=O)c1ccc(Cn2c(SCc3ccc(F)cc3)nc3cccnc32)cc1 | -
Cc1cc(C)cc(NC(=O)CCCn2c3ccccc3c(=O)c3ccccc32)c1 | 10µM
COc1ccccc1CC(=O)N1CCCc2ncc(C(=O)N3CCC(OC)CC3)cc21 | -
O=C(c1ccncc1)N1CCC(Oc2ccc(-c3noc(-c4ccccc4)n3)cc2)C1 (stereo not drawn) | -[5.79 µM]
Cc1ccc(C)c(S(=O)(=O)c2nnn3c2nc(N2CCOCC2)c2ccccc23)c1 | -
OC1(CNCc2cccnc2-n2cncn2)CCNC1 (stereo not drawn) | -
SMILES | Pf Dd2 growth
Cc1ccc(-c2nnc3ccc(N(C)c4cccc(C)c4)nn23)nc1 | -
COc1ccc(CC(=O)N2CCC(c3n[nH]c(=O)n3Cc3ccc(F)cc3)CC2)cc1 | -
COc1cccc(CN(C)S(=O)(=O)c2cccc(C(=O)NCCF)c2)c1 | -
COc1ccc(-c2nn(C)c3sc(C(=O)Nc4cc(OC)c(OC)c(OC)c4)cc23)cc1OC | 11µM
Cc1ccc(C(=O)N2CCC(n3cc(-c4nc(-c5ccccc5)no4)nn3)C2)cc1C (stereo not drawn) | -
COc1ccc(-n2nc3c(N4CCCC(C(=O)NCc5cccc(F)c5)C4)nnc(C)c3c2C)cc1 (stereo not drawn) | 11µM
CC(C)NC(=O)NC1CC2(CCN(C(=O)c3ccccc3)CC2)c2ccccc21 (stereo not drawn) | -
Cc1cc(N2CCN(C)CC2)nc2ccc(NC(=O)Nc3cccc(Cl)c3)cc12 | 1µM
O=C(Cn1cc(C(=O)c2ccco2)c2ccccc21)Nc1ccccc1C(F)(F)F | -
CCN(C(=O)Cn1nc(Cc2ccncc2)c2ccccc2c1=O)c1cccc(Cl)c1 | 11µM
Cc1ncsc1CN1CCc2nn(CC3CC3)c(=O)n2CC1 | -
CC(C)NC(=O)C1CCN(C(=O)c2cc3sccc3n2Cc2ccc(Cl)cc2)CC1 | 11µM
CC(=O)N1CCC2(CC1)C(=NC1CCCCC1)NC(=O)N2c1cccnc1 | -
COc1ccc(-n2nc(C3CCN(CCC(C)C)CC3)[nH]c2=O)cc1 | -
Cc1noc([C@@H]2CN(C(=O)Cc3cccc4ccccc34)C[C@H]2CO)n1 | -
CCn1cc(C(=O)NCc2ccccc2Cl)c(=O)c2cc(S(=O)(=O)N3CCOCC3)ccc21 | -
O=C(NC1CC1)c1ccc2nnc(-c3cccnc3)n2c1 | -
CC1CCCN(Cc2nc3c(c(=O)n(C)c(=O)n3C)n2Cc2ccc(Cl)cc2)C1 (stereo not drawn) | -
COCC1CCCCN1C(=O)c1ccc2oc(CCc3ccccc3)nc2c1 (stereo not drawn) | -
COc1ccc(F)cc1C(C(=O)O)N1CCCN(c2ncccn2)CC1 (stereo not drawn) | -
C[C@@H](NC(=O)c1cccnc1)c1onc(-c2cccnc2)c1C(=O)O | -
COCc1cc(CNC(=O)c2ccc(C3CCNC3)cc2)[nH]n1 (stereo not drawn) | -
COc1ccccc1CNC(=O)c1ccc(Cn2ccn3nc4c(c3c2=O)CCCC4)cc1 | -
CN(C)c1nc2c(c(=O)[nH]1)CCN(C(=O)CCc1ccccc1)CC2 | -[5.79 µM]
COc1ccccc1NC(=O)N1CCC(N2CC3CC(C2)[C@H]2CCCC(=O)N2C3)CC1 (stereo partly drawn) | -
O=C(Cn1nc2c(cc1=O)CCCCC2)NCCc1cccc(F)c1 | -
CC(C)(C)CC(=O)Nc1nc2c(s1)C[C@@H]1[C@](C)(CO)[C@H](O)CC[C@@]1(C)[C@@H]2CC(=O)NCCN1CCOCC1 | -

Screens (PubChem)
